According to the OligoGym collection:

target: EGF; assay: pooled miR-30 sensor sort-seq; sequence = guide strand; conditions: shRNA
Further: reference of the scale not given here.

| Sequence | sensor-assay potency score (higher = more potent) |
| --- | --- |
| TTAATTCTAACCATGTCCTTTC | -0.226 |
| TTCATTAACATCTTCACAGTAC | 0.809 |
| TTGACCAAATAACTTCTTCATT | -1.32 |
| TTACTTACAATCTTGTAACTGA | 0.581 |
| TTGTCTTTCTAAATCCACCCAA | 0.0842 |
| TTACATACTCTCTCTTGCCTTG | -0.0399 |
| AAACAAGTTGATGACATCGTTT | -0.985 |
| TTGAGTAGGTGATTAGTCGTAG | 0.0164 |
| TTGCAAACAAATTATGCTGTGT | 0.205 |
| TAAACCTTTCTACTGGATCAAC | -1.16 |
| TATCGGGTGAGGAACAACCGCT | -0.49 |
| TCTTCTGACACTCTAGTCTTGG | -0.41 |
| TACTGTAATGATTCCTTCCTGT | 0.571 |
| TTGAGAATTGGCAAACAGCAAA | -1.09 |
| TAATGTGGACAGAACCTCCATC | -0.544 |
| TTCTGTAATGTTATCTTCTGAC | -0.544 |
| TTAGTGATTATTTTGGAACGTT | 0.208 |
| TTAGATCAACTTCACCACCTGC | -0.392 |
| TAAATTTTGAAACTACTGGCAA | -0.0191 |
| TAAATCACTCCTTCCAATCAGA | -0.116 |
| TATCAGAACATAGTTTTCCATC | -1.09 |
| TTCTCTGTTGTACTGAATCCAA | -0.8 |
| TATATTACATACTCTCTCTTGC | 0.906 |
